Compound activity deposited in PubChem BioAssay by Broad Institute.
Tgondii IFNg – blocks Toxoplasma gondii growth in the presence of IFN-gamma. Toxoplasma gondii growth in IFN-gamma-treated host cells; hits give low values. activity change, negative = inhibition, % (test concentration not listed). 69,000 compounds, 3.8% hits. AID 1259416; in the data active = activity change below about -70%, passing the limit was not always enough;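 also: host cells are HeLa cells infected with Toxoplasma gondii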
Numbers without * were called inactive; ! = a repeat was not active. This excerpt belongs to a sample that is enriched for hits.

COc1ccc(-c2nc(CNS(=O)(=O)c3ccccc3)c(C)o2)cc1 was read as Tgondii IFNg 90.
Screening CC(C)COC(=O)N(C)C[C@@H]1OCc2ccccc2-c2ccccc2C(=O)N([C@@H](C)CO)C[C@@H]1C returned Tgondii IFNg 0.
CC(C)c1nc(-c2cc(C(=O)N(C)Cc3ccccn3)c3ccccn23)cs1 was read as Tgondii IFNg 33.
For O=S(=O)(Cc1ccccc1)N1CCC2(CCN(Cc3ccc(Cl)cc3)C2)C1 (configuration not stated) the results were Tgondii IFNg -5.
Cc1cc(CNC(=O)c2cc3ccccc3s2)c2ccccc2n1 was read as Tgondii IFNg 12.
`CCOc1cc(CCC(=O)N2CCCc3c(Cl)cc(Cl)c(O)c32)on1` gave Tgondii IFNg -87*.
For COc1ccccc1NC(=O)CSCc1nc2ccccc2c(=O)[nH]1 the results were Tgondii IFNg -20.
`Fc1ccc([C@@H]2CCNC[C@H]2COc2ccc3c(c2)OCO3)cc1` gave Tgondii IFNg -35.
`O=C(CSCCOc1ccccc1)N1CCOCC1` gave Tgondii IFNg 55.
Screening CCC(C)[C@H]1O[C@]2(CC[C@@H]1C)C[C@@H]1C[C@@H](C/C=C(\C)[C@@H](OC3C[C@H](OC)C(O[C@H]4C[C@H](OC)[C@@H](O)[C@H](C)O4)[C@H](C)O3)[C@@H](C)/C=C/C=C3\CO[C@@H]4[C@H](O)C(C)=C[C@@H](C(=O)O1)[C@]34O)O2 (some centres not stated) returned Tgondii IFNg -80*.
COc1cc([C@@H]2c3cc4c(cc3C(O[C@@H]3O[C@@H]5CO[C@@H](c6cccs6)OC5[C@H](O)[C@H]3O)C3COC(=O)[C@@H]32)OCO4)cc(OC)c1O (some centres not stated) was read as Tgondii IFNg -80*.
For CCC(=O)c1cn(S(=O)(=O)c2ccc(C)cc2)c2ccccc12 the results were Tgondii IFNg -101*.
For CSc1cccc(NC(=O)CN2CCC3(CC2)N=C(c2ccc(C)c(C)c2)C(=O)N3)c1 the results were Tgondii IFNg -50.
`Cc1oc(-c2ccc(C(=O)NCCc3ccc(Cl)cc3)cc2)nc1CN1CCc2ccccc21` gave Tgondii IFNg -64.
For CN(C)C1CCCN(C(=O)c2ccccc2Cc2ccc(Cl)cc2)CC1 (configuration not stated) the results were Tgondii IFNg 34.
For COc1ccc(S(=O)(=O)N2CCc3nc(-c4ccc(OC)c(OC)c4)sc3C2)cc1 the results were Tgondii IFNg -32.
For COc1cccc(NC(=O)Nc2ccc3c(c2)C(=O)N(C)C[C@@H](OC)[C@H](C)CN[C@H](C)CO3)c1 the results were Tgondii IFNg 20.
`COc1ccc(C(=O)NCCc2sc(-c3ccc(F)cc3)nc2C)cc1` gave Tgondii IFNg -22.
`N#C[C@H]1[C@H](c2ccccc2-c2cccc(F)c2)[C@H](CO)N1C(=O)CN1CCOCC1` gave Tgondii IFNg 3.
CC(CCNS(=O)(=O)c1ccc2[nH]c(=O)ccc2c1)N1CCOCC1 (configuration not stated) was read as Tgondii IFNg 18.
CN(Cc1csc(-c2ccccc2)n1)Cc1nc(-c2cccc(Cl)c2)no1 was read as Tgondii IFNg -5.
C[C@]12CC[C@@H]3c4ccc(O)cc4CC[C@H]3[C@@H]1C[C@@H](O)[C@@H]2O was read as Tgondii IFNg 17.
OC[C@@H]1[C@@H](c2ccc(-c3cccnc3)cc2)[C@@H]2CN(Cc3ccccn3)CCCCN12 was read as Tgondii IFNg -13.
C[C@H](CO)N1C[C@H](C)[C@H](CN(C)C(=O)Nc2ccc3c(c2)OCO3)Oc2c(NC(=O)c3nc4ccccc4s3)cccc2C1=O was read as Tgondii IFNg -21.
Screening O=C(c1ccccc1)N1CCS(=O)(=O)[C@H]2CCN(Cc3ccc(F)cc3)CC[C@@H]21 returned Tgondii IFNg -2.
Screening Cc1nn(-c2ccc3ccccc3n2)c2c1C(=O)CC(C)(C)C2 returned Tgondii IFNg -95*.
COc1cccc(S(=O)(=O)N2CCCCN3[C@H](C2)[C@@H](c2ccc(C#CCC(C)C)cc2)[C@@H]3CO)c1 was read as Tgondii IFNg -33.
For CC(=O)O[C@]1(C(C)=O)CC[C@H]2[C@@H]3C=C(C)C4=CC(=O)CC[C@@H]4[C@H]3CC[C@@]21C the results were Tgondii IFNg -21.
For CC(C)(C)OC(=O)N1CCCC(c2ccnc3cc(-c4cccc(F)c4)nn23)C1 (configuration not stated) the results were Tgondii IFNg 21.
CCCN(CCC)S(=O)(=O)c1ccc(C(=O)NCCc2ccc(OC)c(OC)c2)cc1 was read as Tgondii IFNg -47.
For Cc1cc(C)n(C(=O)CCC(=O)Nc2cccc(Cl)c2C)n1 the results were Tgondii IFNg -4.
For CN(CC1CCCNC1)C(=O)CCSCc1ccc(F)cc1 (configuration not stated) the results were Tgondii IFNg -3.
For CC(=O)Oc1ccc2c(c1)CCC1C2=CCC2(C)C(OC(C)=O)CCC12 (configuration not stated) the results were Tgondii IFNg -92*.
`Cc1ccccc1-c1cnc2c(c1)C(=O)N([C@@H](C)CO)C[C@H](C)[C@@H](CN(C)Cc1ccccc1F)O2` gave Tgondii IFNg -13.
O=C(N/N=C/c1ccccc1O)c1ccccc1O was read as Tgondii IFNg -83*.
`Cc1ccc(NC(=O)CN2C(=O)CCc3cc(S(=O)(=O)N4CCCC4)ccc32)cc1` gave Tgondii IFNg 38.
For CN1C(=O)CCC2C1CCN2C(=O)c1ccc2[nH]ccc2c1 (configuration not stated) the results were Tgondii IFNg -97*.
Screening CC(C)NCC(O)COc1cccc2ccccc12 (configuration not stated) returned Tgondii IFNg -5.
`CNCCCC1c2ccccc2C=Cc2ccccc21` gave Tgondii IFNg -81*!.
Cc1ccc(-c2cc(-c3ccccc3)c(C#N)c(SCC3CCCCC3)n2)cc1 was read as Tgondii IFNg -17.
Screening C[C@]12OC(C[C@]1(O)CO)n1c3ccccc3c3c4c(c5c6ccccc6n2c5c31)CNC4=O returned Tgondii IFNg -82*.
`CC(=O)OCC(=O)[C@H]1CCC2C3CCC4=CC(=O)CC[C@]4(C)C3CC[C@@]21C` (some centres not stated) gave Tgondii IFNg -30.
`Fc1ccc(NC(=S)Nc2ccccc2Cl)cc1` gave Tgondii IFNg 35.
CC1=CC(C)(C)N(CC(=O)c2ccccc2)c2ccc(C)cc21 was read as Tgondii IFNg 48.
CN(C)CC(=O)N1[C@@H](C#N)[C@H](c2ccc(C#CC3CCCCC3)cc2)[C@@H]1CO was read as Tgondii IFNg 6.
For N#CC1(C(=O)O)CN(CCc2ccc(Cl)cc2)CN(CCc2ccc(Cl)cc2)C1 the results were Tgondii IFNg -6.
For COc1ccc2[nH]cc(CCNC(=O)c3cc(-c4ccccn4)nc4ccccc34)c2c1 the results were Tgondii IFNg 58.
c1ccc(CCCNc2nc(-c3cccnc3)nc3c2CCNC3)cc1 was read as Tgondii IFNg -29.
CC(C)c1ccc(NC(=O)c2csc(Cc3c(Cl)cccc3Cl)n2)cc1 was read as Tgondii IFNg -84*.
Screening Cc1cc(Cc2ccc(F)cc2)nc(C2CCNCC2)n1 returned Tgondii IFNg 5.
`O=C(CCC1N=C2c3ccccc3N=C(SCc3cccc(F)c3)N2C1=O)NCc1ccco1` (configuration not stated) gave Tgondii IFNg 14.
`Cc1ccc(C)c(N2CCN(C(=O)CC3Nc4c5ccccc5nc(=S)n4C3=O)CC2)c1` (configuration not stated) gave Tgondii IFNg 5.
O=C(Nc1ccc(Cl)cc1)OC1CN(C(c2ccccc2)c2ccccc2)C1 was read as Tgondii IFNg -59.
COc1ccc(C2=COC3(CCN(C(=O)c4cccc(-n5c(C)ccc5C)c4)CC3)C2)cc1 was read as Tgondii IFNg 5.
